Rows were chosen to be rich in hits. Some 6.6% of all compounds tested hit in one or more screens of this group.
TGFb SMAD3 inh = qHTS for Inhibitors of TGF-b; Potency, µM (series often up to 46.1 µM), inactives show top-dose activity, negative = inhibition, actives largely listed as inhibitors; AID 588855, 2011; 410,000 tested, 1.2% active; HepG2 CAGA-GFP TGF-b/SMAD3 reporter, GFP fluorescence, 18 h; TGF-beta stimulated, 500 pg/mL final; note: % is set by controls: 0 for no effect and ±100 for the full control effect; nearly all actives have a fitted effect of over 65% in size
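Read-out: total well GFP (ex488/em500-530) summed from mean per-cell fluorescence. Cells: HEPG2 CAGA-GFP, 1% FBS DMEM, 18 h at 37 degrees C with 500 pg/mL final TGF-beta. Unstimulated wells served as the full-inhibition control; stimulated DMSO wells = 0%.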
HT1080 IDH1KD tx = qHTS for induction of synthetic lethality in tumor cells producing 2HG: qHTS for the HT-1080-IDH1KD cell line. HT-1080 IDH1 knockdown viability, ATP luminescence, 48 h. AID 686971, 2013. 360,000 tested, 2% active. Potency, µM (doses to about 46.1 µM), inactives show at the highest dose activity, negative = toxicity, usual class: cytotoxic;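 note: 0% = DMSO wells and -100% = cell-free medium wells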
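CellTiter-Glo luminescence after 48 h compound exposure at 37 degrees C of IDH1-knockdown HT-1080 cells in 5% FBS RPMI. %Activity scaled between DMSO wells and cell-free media wells, with curves fitted and assigned curve classes.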
HepG2 tox-1 = qHTS for Inhibitors of TGF-b: Cytotox Counterscreen. HepG2 CAGA-GFP viability, ATP luminescence, 18 h. 410,000 tested, 0.76% active. Potency, µM (top dose mostly 46.1 µM), for inactives: top-dose activity change, negative = cytotoxicity, usual class: cytotoxic. AID 588856, 2011
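HepG2 CAGA-GFP cells (1000/well, DMEM with 1% FBS) received compound, then TGF-beta at 500 pg/mL final, and were incubated 18 hours at 37 degrees C. Viability was read by CellTiter-Glo luminescence. Media-only wells were set as complete cell-killing and DMSO as no toxicity.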
HT1080-NT tox = qHTS for induction of synthetic lethality in tumor cells producing 2HG: qHTS for the HT-1080-NT fibrosarcoma cell line | HT-1080-NT fibrosarcoma viability, CellTiter-Glo ATP luminescence, 48 h | Potency, µM (doses to about 46.1 µM), for the others: at the top dose activity, negative = less viability, actives largely listed as cytotoxic | 360,000 tested, 1.6% active;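 note: NT is the 2HG producing partner of a matched IDH1 knockdown line; 0% = DMSO-treated cells and -100% = media-only wells without cells; nearly all actives have a fitted effect of over 55% in size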
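HT-1080-NT fibrosarcoma cells (2HG-overproducing), 750 cells/well in RPMI with 5% FBS, dosed after 2 h and incubated 48 h at 37C. CellTiter-Glo luminescence normalized to DMSO and no-cell wells; concentration-response curves fitted and classed.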
KB-3-1 cytotox = qHTS assay for MDR1-selective chemotherapeutics: Primary screen using the parental adenocarcinoma cell KB-3-1; KB-3-1 viability, CellTiter-Glo ATP luminescence, 72 h; Potency, µM (top dose mostly 46.1 µM), most hits filed as cytotoxic; 400,000 tested, 1.4% active; AID 1347075, 2019; note: % is set by controls: 0 for no effect and ±100 for the full control effect; nearly all actives have a fitted effect of over 60% in size
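KB-3-1 cells, DMEM (no phenol red) + 10% FBS; compound by pin transfer, 72 h, 37 °C. Readout: CellTiter-Glo luminescence after 10 min. Data normalized, curve-fitted.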
KB-V1 cytotox = qHTS assay for MDR1-selective chemotherapeutics: Primary screen using the drug-selected MDR subline cells KB-V1; 400,000 tested, 3.4% active; Potency, µM (highest dose often 46.1 µM), hits mostly cytotoxic; KB-V1 MDR cells viability, CellTiter-Glo, 72 h; AID 1347076, 2019; note: % is set by controls: 0 for no effect and ±100 for the full control effect; nearly all actives have a fitted effect of over 60% in size
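Cytotoxicity toward P-gp-expressing KB-V1 cells was determined as loss of CellTiter-Glo luminescence after 72 h at 37 degrees C. Compounds were tested in quantitative HTS format across a concentration range, with curves fitted to normalized data.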
TGFb CAGA inh = qHTS for Inhibitors of TGF-b: Confirmation of Cherry Picks. Potency, µM (highest dose often 46.1 µM), without a hit: at the highest dose activity, negative = inhibition, usual class: inhibitors. shares compounds with TGFb SMAD3 inh. HepG2 CAGA-GFP TGF-b reporter, GFP fluorescence, 18 h; cells stimulated with TGF-beta, 500 pg/mL. 1,600 tested, 63% active; note: % is set by controls: 0 for no effect and ±100 for the full control effect; nearly all actives have a fitted effect of over 65% in size
HepG2 tox-2 = qHTS for Inhibitors of TGF-b: Cytotox Counterscreen for Cherry Picks; shares compounds with TGFb SMAD3 inh; HepG2 CAGA-GFP viability, ATP luminescence, 18 h; cells stimulated with TGF-beta, 500 pg/mL; Potency, µM (doses to about 46.1 µM), inactives show top-dose activity, negative = cytotoxicity, actives largely listed as inhibitors; 1,600 tested, 27% active; note: % is set by controls: 0 for no effect and ±100 for the full control effect; nearly all actives have a fitted effect of over 70% in size
CCL64 TGFb inh = qHTS for Inhibitors of TGF-b: CCL64 Cells Orthogonal Assay for Cherry Picks | 1,600 tested, 41% active | Potency, µM (titrated, usually from 46.1 µM), without a hit: top-dose activity, negative = inhibition, hits mostly inhibitors | CCL64 CAGA-GFP reporter, TGF-b stimulated, GFP fluorescence, 18 h | shares compounds with TGFb SMAD3 inh; note: nearly all actives have a fitted effect of over 65% in size
TGFb COP inh = qHTS for Inhibitors of TGF-b: Hit Validation in HepG2 Cells using COP promoter | shares compounds with TGFb SMAD3 inh | HepG2 COP-GFP TGF-b reporter, GFP fluorescence, 18 h; cells stimulated by added recombinant TGF-beta | Potency, µM (series often up to 46.1 µM), without a hit: at the top dose activity, negative = inhibition, most hits filed as inhibitors | 1,600 tested, 3% active | AID 720537, 2013; note: nearly all actives have a fitted effect of over 70% in size
Active calls of the source: *; i = inactive; ? = inconclusive; nt = no result given; [ ] = dose if it differs, or a comment. Calls come from the whole dose curve; as a rule, active = well fitted curve in the direction sought with a large enough effect; inconclusive = small, poorly fitted or top-dose-only effect, or another doubt; inactive = no such curve, though single readings can be large; an effect the other way counts as inactive or inconclusive. Potency is the fitted concentration of half-maximal effect.

SMILES	TGFb SMAD3 inh	HT1080 IDH1KD tx	HepG2 tox-1	HT1080-NT tox	KB-3-1 cytotox	KB-V1 cytotox	TGFb CAGA inh	HepG2 tox-2	CCL64 TGFb inh	TGFb COP inh
O=C(c1ccc(Cl)cc1)C(CN1CCCCC1)c1ccccc1 (stereo not drawn)	5.6µM*	2.6µM*	5.6µM*	5.8µM*	23µM*	21µM*	13µM*	18µM*	2.3µM*	?
CC(C)C[C@H](NC(=O)c1nc[nH]c1C(=O)N1CCN(c2ccccc2)CC1)C(=O)OC(C)(C)C	?	-7%	-32%	-18%	i	i	-8%	-3%	-24%	5%
Cc1nc2ccc(S(=O)(=O)NCC(=O)Nc3cccc(F)c3)cc2s1	?	4%	-2%	3%	i	i	-8%	6%	-9%	-1%
CCOC(=O)c1c(CN(C)C)n(-c2ccc(C)cc2)c2cc(Br)c(O)cc12	?	-19%	-34%	-9%	i	?	nt	nt	nt	nt
COc1ccc(NC(=O)C2CCC(CNS(=O)(=O)c3ccc4c(c3)C(C)(C)C(=O)N4C)CC2)cc1 (stereo not drawn)	39%	nt	2%	nt	i	i	nt	nt	nt	nt
CCN(CC)C(=O)c1ccc2nc3ccccc3nc2c1	10µM*	-22%	-88%	-11%	5.8µM*	16µM*	?	12µM*	2%	23%
Cc1ccc(Cn2nnc3c(=O)[nH]c(C4CCN(S(=O)(=O)c5cc(C)ccc5C)CC4)nc32)cc1	16µM*	?	-24%	?	?	i	21µM*	-19%	?	36%
COc1cc(Nc2nc(-c3ccccc3)c3cc(C)ccc3n2)cc(OC)c1OC	11µM*	?	-15%	?	?	21µM*	18µM*	?	-78%	51%
CCN1C(=O)[C@H]2[C@@H](c3ccc(-c4ccc(Cl)c(Cl)c4)cc3)N3CCCC[C@@]3(C(=O)OC)[C@H]2C1=O	4%	29%	2%	0%	?	?	nt	nt	nt	nt
CN(C)c1ccc(NC(=O)CSC2=Nc3ccccc3C3=NC(CC(=O)NCc4ccc5c(c4)OCO5)C(=O)N23)cc1 (stereo not drawn)	?	nt	-19%	nt	i	i	nt	nt	nt	nt
O=c1[nH]c(C2CCN(S(=O)(=O)c3ccc(F)cc3)CC2)nc2c1nnn2Cc1ccc2c(c1)OCCO2	16µM*	0%	-29%	?	i	i	15µM*	-23%	?	5%
Cc1cc(C)cc(C(=O)N2CC(=O)Nc3ccccc32)c1	10µM*	0.52µM*	-11%	1.2µM*	?	3.3µM*	7.3µM*	7%	8.2µM*	-3%
O=C(c1ccc([N+](=O)[O-])s1)N1CCc2ccccc2C1	?	-21%	-53%	-26%	i	?	23µM*	?	?	4%
Cc1ccc2c(c1)nnn2C1CCN(CC(=O)Nc2ccccc2N2CCOCC2)CC1	10µM*	?	-48%	?	i	?	?	?	?	10%
CC(=O)Nc1nc(C)c(-c2csc(Nc3cccc([N+](=O)[O-])c3)n2)s1	?	?	-41%	?	i	?	-3%	?	?	44%
Cc1cc(C)nc(S/C=C/C(=O)c2ccccc2F)n1	3.5µM*	2.9µM*	-7%	3.7µM*	i	?	1.8µM*	21µM*	6.5µM*	?
COc1ccc(S(=O)(=O)N2CCOCC2)cc1NC(=O)CSc1nnc(N)s1	?	5%	5%	-2%	i	i	-12%	3%	3%	5%
OCC1OC(c2ccccc2)OC2COC(c3ccccc3)OC12 (stereo not drawn)	10%	-8%	-2%	-5%	i	i	nt	nt	nt	nt
COc1ccc(C(=O)N2CCN(Cc3ccccc3)CC2)cc1[N+](=O)[O-]	-14%	-3%	-18%	1%	i	i	nt	nt	nt	nt
Cc1oc2c(c1C(=O)N1CCC(C)CC1)C(=O)c1ccccc1C2=O	4µM*	23µM*	5µM*	21µM*	21µM*	18µM*	3.7µM*	5.8µM*	12µM*	21µM*
Cc1cc(C)cc(Oc2coc3cc(OC(=O)c4cccs4)ccc3c2=O)c1	?	-5%	-29%	0%	i	i	?	-9%	-2%	-10%
COc1ccccc1N1CCN(Cc2cc(Br)c(O)c3ncccc23)CC1	?	?	-37%	?	?	?	?	-28%	4.1µM*	11%
COc1cccc(CNC(=O)Cn2c(=O)n3nc(-c4cccc(C)c4)nc3c3ccccc32)c1	-7%	nt	-12%	nt	i	?	nt	nt	nt	nt
CC1C(=O)N(S(=O)(=O)c2ccc([N+](=O)[O-])cc2)[C@H]1c1ccc2ccccc2c1 (stereo partly drawn)	2%	nt	2%	nt	nt	nt	nt	nt	nt	nt

From PubChem
